Compounds with a hit are over-represented: about 12% of the library has one in this group of screens.
ALDH1A1 inh = blocks purified human ALDH1A1 activity. 7.3% of 220,000 active. Potency, µM (highest dose often 75.3 µM), inactives show at the highest dose activity, negative = inhibition, most hits filed as inhibitors. Purified ALDH1A1, NADH fluorescence, propionaldehyde substrate. P00352; active = well fitted inhibition curve with a large enough effect, not every such curve was filed as active; inconclusive = small, poorly fitted or top-dose-only effect, or another doubt; inactive = no such curve, though single readings can be large or run the other way;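 also: plate controls were no enzyme wells and a reference inhibitor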
Target sequence (P00352 whole entry, looked up): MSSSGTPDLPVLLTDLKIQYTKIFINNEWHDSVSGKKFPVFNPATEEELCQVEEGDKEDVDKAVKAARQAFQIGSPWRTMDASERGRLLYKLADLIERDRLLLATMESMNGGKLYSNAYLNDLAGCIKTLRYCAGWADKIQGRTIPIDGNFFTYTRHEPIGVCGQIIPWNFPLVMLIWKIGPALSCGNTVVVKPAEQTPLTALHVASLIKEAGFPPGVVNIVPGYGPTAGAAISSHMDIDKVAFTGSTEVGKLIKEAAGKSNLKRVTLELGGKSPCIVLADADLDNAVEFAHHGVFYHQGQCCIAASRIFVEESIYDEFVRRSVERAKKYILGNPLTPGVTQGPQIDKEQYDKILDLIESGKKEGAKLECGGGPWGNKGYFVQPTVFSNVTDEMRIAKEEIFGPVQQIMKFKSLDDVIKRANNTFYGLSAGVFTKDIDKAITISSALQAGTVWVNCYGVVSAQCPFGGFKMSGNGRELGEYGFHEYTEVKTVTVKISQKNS
VP16 counter = Gal4-VP16 reporter inhibition counter-screen. Drosophila S2 Gal4-VP16 UAS-luciferase, luminescence, 20 h. Potency, µM (titrated, usually from 53.6 µM), inactives show at the top dose activity, negative = inhibition, usual class: inhibitors. 3.5% of 310,000 active;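 also: Gal4-VP16 expression switched on by copper sulfate through the metallothionein promoter; nearly all actives have a fitted effect of over 50% in size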
RORg inh = inhibitors of mouse ROR gamma transcriptional activity. Potency, µM (series often up to 53.6 µM), inactives show at the highest dose activity change, negative = inhibition, hits mostly inhibitors. P51450. 5.4% of 310,000 active. AID 2551. Drosophila S2 Gal4-RORgamma UAS-luciferase reporter, 20 h; also: nearly all actives have a fitted effect of over 60% in size
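In this cell-based reporter format, copper sulfate (700 uM final) drives Gal4–ROR gamma fusion expression from a metallothionein promoter in Drosophila Schneider cells; compounds preincubated 1 hr, reporter read after 20 hr at ambient temperature.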
PLK1 PBD block = PLK1 (human) polo-box domain binding inhibition. Plk1 PBD binding of FITC phosphopeptide, fluorescence polarization. 2.8% of 360,000 active. P53350. Potency, µM, for the others: max response, negative = inhibition, usual class: inhibitors; also: series mostly up to about 57 µM; nearly all actives have a fitted effect of over 65% in size
Sfp inh = Sfp phosphopantetheinyl transferase inhibition; Q9F4F7; Biochemical Sfp PPTase activity, qHTS; Potency, µM, without a hit: largest response in the series, negative = inhibition, hits mostly inhibitors; 3.5% of 310,000 active; AID 1490;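 also: the enzyme is Sfp with the accession as filed and its product quenches rhodamine fluorescence; 0% = enzyme reaction without inhibitor and -100% = no enzyme wells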
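Reaction rates are the 30-min fluorescence difference (ex 525, em 598 nm) in wells containing 15 nM Sfp, 5 uM rhodamine-CoA and 12.5 uM BHQ-2-YbbR at pH 7.6 with 10 mM MgCl2.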
The depositor's hits bear a star; ? = inconclusive; · = not tested or not shown; ! = a repeat was not active; [ ] = dose if it differs, or a comment. Unless noted, calls follow the shape of the dose curve; as a rule, active = well fitted curve in the direction sought with a large enough effect; inconclusive = small, poorly fitted or top-dose-only effect, or another doubt; inactive = no such curve, though single readings can be large; an effect the other way counts as inactive or inconclusive. Unless noted, % is scaled to controls: 0 for no effect and ±100 for the full control effect; potency is read from the fitted curve at half-maximal effect.

SMILES | ALDH1A1 inh | VP16 counter | RORg inh | PLK1 PBD block | Sfp inh
COc1ccc(NC(=O)c2ccccn2)cc1 | -3% | 11µM* | 7.9µM* | -8% | 8%
Cc1ccc(SCC(=O)N2c3ccccc3Sc3ccccc32)cc1 | 3.5µM* | -15% | 28% | -12% | 0%
CCc1nn(CC(=O)N2CC(C)CC(C)C2)c(=O)c2cccn12 (centres undefined) | · | 4% | -14% | -1% | 14%
CCCS(=O)(=O)NC(=O)C1(C)CCN(C(=O)c2ccc(OC)cc2OC)C1 (centres undefined) | · | · | · | -10% | ·
COc1ccc(CCN(C)CCCN2CCc3cc(OC)c(OC)cc3CC2=O)cc1OC | -5% | 0% | 0% | · | 2%
CCc1cc(SC#N)cc(C)c1NC(=O)CCl | -4% | 0% | -44% | 12µM* | 8%
CCCC(=O)Nc1nc2c(ncn2[C@@H]2O[C@H]3COP(=O)(O)O[C@@H]3[C@@H]2OC(=O)CCC)c(=O)[nH]1 | ? | -2% | 2% | · | 6%
CNC1C(OC2C(O[C@@H]3C(O)C(O)[C@@H](N=C(N)N)C(O)C3N=C(N)N)OC(C)[C@@]2(O)CO)OC(CO)C(O)C1O (some centres undefined) | 1% | 4% | -4% | · | 10%
CC(C)C(=NO)c1ccccc1 | · | · | · | -6% | ·
CC1(C)Cc2c(c(N3CCCC3)[nH]c(=S)c2C#N)CO1 | ? | 7% | 7% | · | 40µM*
O=C(NC(NNc1ccc([N+](=O)[O-])cc1)(C(F)(F)F)C(F)(F)F)c1ccccc1Cl | 14µM* | 7% | 37% | ? | -18%
N#C/C(=C(/O)c1ccc(Cl)c([N+](=O)[O-])c1)c1nc2ccccc2[nH]1 | 13% | ? | 13µM* | -10% | -5%
CCC1=C2CC[C@H]3C(=O)N(c4ccccc4)C(=O)[C@H]3[C@H]2[C@@]2(Cc3ccccc3)C(=O)N(CC(=O)OC)C(=O)N2C1=O | 1% | -4% | 19% | · | 13%
COc1cc(NC(=O)c2ccccc2F)ccc1NC(=O)c1cc2ccccc2o1 | · | 13µM* | ? | -1% | -25%
Cc1ccc(C(=O)N/C(=C\c2cccc([N+](=O)[O-])c2)C(=O)Nc2cccc(C(=O)O)c2)cc1 | · | 2% | ? | -10% | 1%
CC[C@]12c3[nH]c4ccc(OC)cc4c3CCN1C(=O)C(CC(=O)NCCCn1ccnc1)C[C@@H]2C(=O)N1CCN(C(=O)c2ccco2)CC1 (some centres undefined) | · | · | · | 0% | ·
COc1cc(/C=C2/SC(=S)N(Cc3ccccc3)C2=O)ccc1O | · | -16% | ? | 15% | -7%
Cn1c(=O)c([N+](=O)[O-])c(NCc2ccc3c(c2)OCO3)c2ccccc21 | · | -1% | ? | -1% | 50µM*
CCOC(=O)[C@]12CCCC=C1N(Cc1ccccc1)C(=O)[C@H](CC(=O)NCC1CCCCC1)C2 | · | · | · | -15% | ·
CCC(C)NC(=O)CCn1ccc2cc(S(=O)(=O)N3CCCC3)ccc21 (centres undefined) | · | -10% | 1% | 27µM* | 13%
NCCSCCC(=O)O | 6%[13.5 µM] | · | · | · | ·
CC(C)(C)Nc1nc(C#N)nc(Nc2ccccc2)n1 | · | 3% | · | · | ·
COc1ccc(CC(=O)Nc2ccc(N3CCCC3)c(C)c2)cc1 | · | 2% | 34% | -14% | -15%
N[C@@H](Cc1cc(I)c(Oc2ccc(O)c(I)c2)c(I)c1)C(=O)O | 6.3µM*! | 5% | ? | -15% | -1%
CCC(CC)C(=O)c1c[nH]c(C(=O)NN)c1 | 7.9µM* | 4% | -10% | -7% | -1%
COCc1ccc([C@@H]2C[C@H]3CN(Cc4ccccc4C)C(=O)[C@]34CCCN24)o1 | 20µM* | -3% | 27% | -6% | 1%
Cn1c(=O)oc2cc(S(=O)(=O)Nc3cccc(C(=O)O)c3)ccc21 | 14% | 2% | -10% | -2% | -4%
O=C(O)/C=C/C(=O)Nc1ccccc1SC(F)(F)F | 11µM* | 10µM* | -138% | -29% | 13µM*
CC(C)CCNC(=S)Nc1ccc([N+](=O)[O-])cc1 | ? | ? | ? | ? | -28%

High-throughput results: PubChem, National Center for Advancing Translational Sciences (NCATS)
